MITF primary = MITF inhibitors, primary screen, biochemical, AlphaScreen, human | Microphthalmia-associated transcription factor (Homo sapiens), O75030 | AlphaScreen MITF homodimerization, bead proximity signal | inhibition, % at 2.6 µM | 650,000 compounds, 0.91% hits | AID 1259374, 2018; in the data active = inhibition above about 50%
FBW7 act = FBW7 E3 ligase activators, primary screen, biochemical, AlphaScreen, human; F-box/WD repeat-containing protein 7 (Homo sapiens), Q969H0; AlphaScreen FBW7–phospho-cyclin E peptide binding, activator screen; normalized activity (activation), % at 26.1 µM; 650,000 compounds, 0.13% hits; in the data active = normalized activity above about 1.9%;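 note: purified mutant Fbw7 with reduced substrate affinity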
TEAD-YAP block = TEAD-YAP interaction inhibition, primary screen, TEAD-YAP interaction inhibitor project, luminescence, HEK-TIYL cells; TEAD-Gal4/YAP UAS-luciferase luminescence; inhibition, % at 9.12 µM; 640,000 compounds, 1.4% hits; AID 1259422, 2018; in the data active = inhibition above about 32%
GPR151 activ = activators of human GPR151, primary screen, cell-based, PathHunter beta-arrestin, luminescence | G-protein coupled receptor 151 (Homo sapiens), Q8TDV0 | AID 1508602, 2020 | activation, % at 11.2 µM | PathHunter beta-arrestin GPR151 cells | 650,000 compounds, 1% hits; in the data active = activation above about 4.9%
Target sequence (Q8TDV0 whole entry, looked up): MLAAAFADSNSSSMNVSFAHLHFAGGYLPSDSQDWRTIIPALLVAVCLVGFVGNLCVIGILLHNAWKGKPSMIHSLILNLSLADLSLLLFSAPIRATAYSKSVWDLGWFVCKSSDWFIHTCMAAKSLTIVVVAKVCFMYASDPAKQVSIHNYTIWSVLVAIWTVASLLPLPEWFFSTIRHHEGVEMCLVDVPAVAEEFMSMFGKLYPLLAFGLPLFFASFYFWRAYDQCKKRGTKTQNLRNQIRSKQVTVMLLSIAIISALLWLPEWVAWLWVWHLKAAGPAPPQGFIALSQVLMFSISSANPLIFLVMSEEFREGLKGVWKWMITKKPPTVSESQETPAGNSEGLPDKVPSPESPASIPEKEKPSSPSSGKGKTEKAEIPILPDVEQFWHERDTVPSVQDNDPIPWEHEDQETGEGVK
GPR151 confirm = GPR151 activators, triplicate retest, confirmation, cell-based, PathHunter beta-arrestin, luminescence | shares compounds with GPR151 activ | GPR151 PathHunter beta-arrestin cells, 90 min; % of EA-reagent control over plate median | activation, % at 11.2 µM | 6,700 tested, under 10 active | AID 1508609, 2020;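 active = mean percent activation across replicates above the confirmation screen cutoff of 4.91%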
GPR119 ag = GPR119 activators in beta-arrestin cells, counter-screen for GPR151 activator project, cell-based, PathHunter beta-arrestin, luminescence, triplicate. 90 min; 0 = compound-well median, 100 = enzyme-acceptor control. 6,700 compounds, 0.3% hits. activation, % at 11.2 µM. AID 1508611, 2020. shares compounds with GPR151 activ;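 active = mean percent activation in the counterscreen above 29.09%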;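 note: counterscreen on off-target GPR119 to flag nonselective hits from the GPR151 activator screen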
A number is an active result; 0 = inactive; - = no result given; ! = a repeat was not active. Hits are enriched below; roughly 3.5% of the tested compounds scored in any of these assays.

SMILES	MITF primary	FBW7 act	TEAD-YAP block	GPR151 activ	GPR151 confirm	GPR119 ag
Cc1cc(N2CCOCC2)nc(N2CCN(C(=O)Cc3cccs3)CC2)n1	0	0	0	11	0	0
NC(=O)CSc1nnc(-c2cccnc2)n1-c1cccc(C(F)(F)F)c1	0	0	0	0	-	-
Cc1nc(Nc2cnc3ccccc3c2)c2c3c(sc2n1)CCC3	0	0	0	0	-	-
C[C@@H]1CN(C(=O)CC2(c3ccccc3)CC(=O)N(CC3CCCCC3)C2=O)C[C@H](C)O1 (stereo partly drawn)	0	0	0	0	-	-
CN1CCN(CCCNc2nc(=S)[nH]c3ccccc23)CC1	0	0	0	0	-	-
O=C1CN(c2ccccc2NC(=O)C2(c3cccs3)CCCC2)CCN1	0	0	0	5.0	0	0
CCCN1CCC(N(C(=O)NS(=O)(=O)c2ccc(C)cc2)C2CC2)CC1	0	0	0	0	-	-
CCCc1ccc(C(=O)/C=C/N(C)C)cc1	0	0	0	5.7	0	0
CCN(CC)CCN(C)Cc1ccc(SC)cc1	0	0	0	0	-	-
c1cc(Nc2ccc3c(c2)OCO3)nc(Nc2ccc(N3CCOCC3)cc2)n1	0	0	71	5.1	0	0
CCCc1nc(C(C)(C)O)c(C(=O)OCc2oc(=O)oc2C)n1Cc1ccc(-c2ccccc2-c2nn[nH]n2)cc1	0	0	0	11.5!	0	0
O=C(O)c1cccc2c1NC(c1ccccc1)C1CC=CC21 (stereo not drawn)	0	0	0	0	-	-
CSc1nc2[nH]c(=O)cc(O)c2s1	0	0	0	5.5	0	0
Cc1c2cn[nH]c(=O)c2c(C)n1Cc1ccc(Cl)cc1	0	0	0	0	-	-
CC(C)OC(=O)c1ccc(SCC2CCCO2)c([N+](=O)[O-])c1 (stereo not drawn)	0	0	0	9.0	0	0
O=C(Cc1ccccc1)N1CCC(C(=O)N2CCN(c3ccccc3)CC2)CC1	0	0	0	0	-	-
CCOC(=O)c1ccc2ncc(C(=O)OCC)c(Nc3cc(Cl)ccc3OC)c2c1	0	0	0	0	-	-
CC(C)NC(=O)c1ccc(C(=O)C(F)(F)F)cc1	0	0	0	5.6	0	0
CCC(=O)Oc1ccc(C(=O)Nc2ccccc2Br)cc1	0	0	0	0	-	-
COCC(=O)Nc1nc2ccc(OC)cc2s1	0	0	0	8.6	0	0
COc1cc(C2NC(=O)NC(C)=C2C(C)=O)cc([N+](=O)[O-])c1O (stereo not drawn)	0	0	0	7.8	0	0
Brc1cc2c(cc1Br)OCCOCCOCCOCCO2	0	0	0	0	-	-
CCCN1CCC2(CC1)NC(=O)N(CC(=O)NCCc1ccccc1)C2=O	0	0	0	0	-	-
COc1cc([N+](=O)[O-])cc(/C=N/NC(=O)C2COc3ccccc3O2)c1O (stereo not drawn)	0	0	0	0	-	-
COc1ccc(S(=O)(=O)N2N=C(C)Oc3ccccc3C2=O)cc1	0	0	44.1	5.2	0	0
SMILES	MITF primary	FBW7 act	TEAD-YAP block	GPR151 activ	GPR151 confirm	GPR119 ag
O=C(COc1ccc(Br)cc1)Nc1ccc(Cl)cn1	0	0	0	10.6	0	0
COc1ccc(-c2cn3c(C(=O)N4CCc5ccccc54)csc3n2)cc1	0	0	0	19	0	0
COc1ccc(OC(C)C(=O)Nc2cc(Cl)ccc2C)cc1 (stereo not drawn)	0	0	0	9.3	0	0
COc1cccc(S(=O)(=O)Nc2ccc(Cl)c(C(F)(F)F)c2)c1	0	0	0	7.1	0	0
CC(C)NC[C@H](O)COc1cccc2ccccc12	0	0	0	8.0!	0	0
Cc1ccc(-c2oc3ccccc3c(=O)c2OC(=O)CN2C(=O)c3ccccc3C2=O)cc1	0	0	0	11	0	0
O=C(CCc1nnc(-c2ccsc2)o1)N1CCCCC1CCc1ccccn1 (stereo not drawn)	0	0	0	6.5	0	0
